# Active and inactive are the calls of the source.
# Key:
# [1] = test system: Human papillomavirus type 1a protein E7 (residues 44-93); test: small molecules binding HPV E7 44-93 – biochemical, small-molecule microarray, residues 44-93, 635 nm fluorescence, primary screen (AID 1108); conditions: fluorescence 635 nm, higher = more signal;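 further: E7 fragment applied at 1 µg/mL in TBST for 1 h at 4 C; score combines spot fluorescence with its signal to noise ratio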
# [2] = hepatitis C replication reporter changes, two-sided – Huh7 cells, luciferase reporter, HCV replication inhibitor project, primary screen (AID 1109); conditions: Huh7 HCV replicon luciferase reporter, 48 h; higher = more signal;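 further: huh7 hepatoma cells harbouring a luciferase neomycin HCV replicon reporter; luciferase luminescence as measure of HCV replicon replication; test concentration not given here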
# [3] = biological target: Left-right determination factor 2 (Homo sapiens) (UniProt O00292); test: small molecules binding LEFTY2 protein – biochemical, small-molecule microarray, 635 nm fluorescence scan, primary screen (AID 1110); conditions: higher = more signal
# Chain of Left-right determination factor 2 (Homo sapiens) (O00292 whole entry, looked up): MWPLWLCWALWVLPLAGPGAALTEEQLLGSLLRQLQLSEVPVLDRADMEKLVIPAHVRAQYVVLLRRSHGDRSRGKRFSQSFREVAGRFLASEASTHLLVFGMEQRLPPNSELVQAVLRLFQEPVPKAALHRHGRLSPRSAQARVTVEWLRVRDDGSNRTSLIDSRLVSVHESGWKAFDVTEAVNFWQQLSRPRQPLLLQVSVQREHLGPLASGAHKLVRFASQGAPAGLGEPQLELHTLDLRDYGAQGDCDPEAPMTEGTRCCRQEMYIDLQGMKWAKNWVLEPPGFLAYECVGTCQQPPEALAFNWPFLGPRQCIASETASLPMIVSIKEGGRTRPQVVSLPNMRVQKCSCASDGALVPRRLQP
# [4] = biological target: Calmodulin-1 (Homo sapiens) (UniProt P0DP23); test: small molecules binding calmodulin-1 with EGTA – biochemical, small-molecule microarray, Cy5-labelled CALM1, profiling panel (AID 1111); conditions: Cy5-CALM1 binding fluorescence, higher = more signal;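 further: labelled calmodulin applied in Tris saline Tween buffer holding calcium plus EGTA and DTT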
# [5] = biological target: Calmodulin-1 (Homo sapiens) (UniProt P0DP23); test: small molecules binding Ca-loaded calmodulin-1 – biochemical, small-molecule microarray, Cy5-labelled CALM1, plus calcium, artefact control for SMM control-protein annotation, profiling panel (AID 1112); conditions: Cy5-CALM1 binding fluorescence, higher = more signal;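 further: score merges spot fluorescence with signal to noise from triplicate slides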
# [6] = probe aWnt5a binding to arrayed compounds – biochemical, biotinylated probe, 635/667 nm fluorescence, primary screen (AID 1113); conditions: small-molecule microarray, higher = more signal;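 further: score merges 667 nm fluorescence intensity with signal-to-noise per printed feature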
# [7] = probe aShh binding to arrayed compounds – biochemical, biotinylated probe, 635/667 nm fluorescence, primary screen (AID 1114); conditions: small-molecule microarray, higher = more signal;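 further: probe is biotin-labelled aShh protein from a stem cell growth factor screen; measures binding of labelled protein to compounds printed on the slide; score merges feature fluorescence at 667 nm with signal-to-noise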
# [8] = probe aNog binding to arrayed compounds – biochemical, biotinylated probe, 635/667 nm fluorescence, primary screen (AID 1115); conditions: small-molecule microarray, higher = more signal;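 further: probe is biotinylated aNog protein used at 0.15 µg/mL for 1 h at 4 C; z-score combines 667 nm fluorescence of each spot with its signal to noise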
# [9] = biological target: Torsin-1A-interacting protein 1 (Homo sapiens) (UniProt Q5JTV8); test: compound microarray binding of lysate hLAP1 – cell lysate, small-molecule microarray, COS7 lysate, 635/667 nm fluorescence, primary screen (AID 1116); conditions: 635 nm fluorescence, higher = more signal
# Chain of Torsin-1A-interacting protein 1 (Homo sapiens) (Q5JTV8 whole entry, looked up): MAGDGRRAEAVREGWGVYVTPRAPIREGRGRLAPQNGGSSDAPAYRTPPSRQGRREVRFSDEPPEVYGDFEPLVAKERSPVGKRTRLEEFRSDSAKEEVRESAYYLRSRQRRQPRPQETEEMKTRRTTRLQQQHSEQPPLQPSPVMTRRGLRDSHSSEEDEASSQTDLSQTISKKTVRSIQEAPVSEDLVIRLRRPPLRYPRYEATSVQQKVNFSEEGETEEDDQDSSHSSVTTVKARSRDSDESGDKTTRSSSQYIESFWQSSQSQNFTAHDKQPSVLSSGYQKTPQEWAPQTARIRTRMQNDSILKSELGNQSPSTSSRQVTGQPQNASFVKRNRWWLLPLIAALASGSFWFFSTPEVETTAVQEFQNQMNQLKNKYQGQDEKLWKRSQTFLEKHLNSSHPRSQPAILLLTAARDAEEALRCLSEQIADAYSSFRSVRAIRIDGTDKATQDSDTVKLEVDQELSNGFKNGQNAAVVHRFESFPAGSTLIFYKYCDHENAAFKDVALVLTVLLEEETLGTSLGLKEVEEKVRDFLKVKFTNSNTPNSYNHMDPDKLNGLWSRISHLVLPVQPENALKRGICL
# [10] = biological target: Alpha-bungarotoxin (Bungarus multicinctus) (UniProt P60615); test: compounds binding labelled alpha-BTX control protein – biochemical, small-molecule microarray, Alexa647 label, 635/667 nm fluorescence, artefact control for SMM control protein annotation, profiling panel (AID 1117); conditions: alpha-BTX-A647 binding fluorescence, higher = more signal
# Chain of Alpha-bungarotoxin (Bungarus multicinctus) (P60615 whole entry, looked up): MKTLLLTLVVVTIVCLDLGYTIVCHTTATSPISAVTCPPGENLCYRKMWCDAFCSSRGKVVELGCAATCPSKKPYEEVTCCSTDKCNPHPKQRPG
# Albumin (Bos taurus) = Albumin (Bos taurus) (UniProt P02769); test: compounds binding labelled BSA control protein – biochemical, small-molecule microarray, Alexa647 label, 635/667 nm fluorescence, artefact control for SMM control protein annotation, profiling panel (AID 1118); conditions: BSA-A647 binding, fluorescence 635 nm, higher = more signal;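 further: score merges 667 nm emission intensity and signal-to-noise per printed compound spot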
# Chain of Albumin (Bos taurus) (P02769 whole entry, looked up): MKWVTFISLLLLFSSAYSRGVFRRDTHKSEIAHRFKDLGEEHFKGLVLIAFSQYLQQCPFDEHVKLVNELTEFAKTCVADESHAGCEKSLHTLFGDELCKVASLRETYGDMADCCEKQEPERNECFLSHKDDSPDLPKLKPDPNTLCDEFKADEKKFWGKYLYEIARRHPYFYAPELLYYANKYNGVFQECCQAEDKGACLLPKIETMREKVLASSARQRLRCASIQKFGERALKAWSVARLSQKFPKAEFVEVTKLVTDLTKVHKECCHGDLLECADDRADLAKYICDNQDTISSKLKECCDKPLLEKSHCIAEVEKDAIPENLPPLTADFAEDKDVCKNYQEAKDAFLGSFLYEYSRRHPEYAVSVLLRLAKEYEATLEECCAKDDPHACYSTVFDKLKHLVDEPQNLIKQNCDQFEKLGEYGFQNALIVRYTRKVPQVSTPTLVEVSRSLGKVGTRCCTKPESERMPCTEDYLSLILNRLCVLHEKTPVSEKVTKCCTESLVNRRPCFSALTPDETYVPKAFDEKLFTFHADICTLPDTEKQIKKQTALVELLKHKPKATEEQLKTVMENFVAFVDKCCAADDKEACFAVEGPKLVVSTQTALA
# [11] = probe aXIP binding to arrayed compounds – biochemical, NeuroSMM set, 635/667 nm fluorescence, primary screen (AID 1119); conditions: small-molecule microarray, higher = more signal, called active from +8 up or from −8 down;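 further: probe is the protein aXip251-270 applied at 1 µg/mL to compound-printed slides; binding of probe to printed compounds measured as 667 nm fluorescence plus signal to noise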
# [12] = probe aNOTCH3 binding on compound microarray – biochemical, small-molecule microarray, 635/667 nm fluorescence, primary screen (AID 1120); conditions: higher = more signal;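 further: probe is a biotin-tagged antibody raised against NOTCH3 rather than NOTCH3 protein; score merges spot fluorescence near 667 nm with spot signal to noise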
# [13] = probe aNOTCH2 binding on compound microarray – biochemical, small-molecule microarray, 635/667 nm fluorescence, primary screen (AID 1121); conditions: higher = more signal;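 further: score merges feature fluorescence read at 667 nm with its signal to noise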
# [14] = biological target: Carbonic anhydrase 2 (Homo sapiens) (UniProt P00918); test: compounds binding carbonic anhydrase 2 – biochemical, small-molecule microarray, Alexa647-labelled CAII, profiling panel (AID 1122); conditions: CAII-A647 binding fluorescence, higher = more signal
# [15] = COS7 lysate on small-molecule microarray, probe aHis, 635 nm (AID 1123); conditions: COS7 cell lysate, fluorescence, higher = more signal;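 further: z-score combines 667nm fluorescence intensity with signal-to-noise per printed compound spot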
# [16] = probe aLAP1 signal on lysate-treated microarray – cell lysate, small-molecule microarray, COS7 lysate, primary screen (AID 1124); conditions: probe aLAP1, fluorescence, higher = more signal;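 further: lysate comes from COS7 cells expressing LAP1 and is applied at 0.3 µg/mL; score merges spot fluorescence near 667 nm with signal-to-noise over triplicate slides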
# Sam68 (KHDRBS1) = test: compounds binding KHDRBS1 protein – biochemical, small-molecule microarray, 635 nm fluorescence, primary screen (AID 1125); conditions: higher = more signal;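 further: score merges 667 nm channel intensity with signal to noise over triplicate slides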
# [17] = test system: Chordin-like protein 2 (CHRDL2); test: compounds binding chordin-like 2 – biochemical, small-molecule microarray, 635 nm fluorescence, primary screen (AID 1126); conditions: fluorescence 635 nm, higher = more signal;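 further: printed compound slides probed with Chrdl2 protein at 4 µg/mL for 1 h at 4 C; score merges 667 nm emission intensity with signal to noise over three replicate slides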
# [18] = biological target: Concanavalin-A (Canavalia ensiformis) (UniProt P02866); test: compounds binding concanavalin A lectin – biochemical, small-molecule microarray, Alexa647 label, 635 nm, artefact control for SMM control protein annotation, primary screen (AID 1127); conditions: ConA-A647 binding fluorescence, higher = more signal;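 further: z combines 667 nm emission intensity with signal-to-noise across three replicate slides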
# Chain of Concanavalin-A (Canavalia ensiformis) (P02866 whole entry, looked up): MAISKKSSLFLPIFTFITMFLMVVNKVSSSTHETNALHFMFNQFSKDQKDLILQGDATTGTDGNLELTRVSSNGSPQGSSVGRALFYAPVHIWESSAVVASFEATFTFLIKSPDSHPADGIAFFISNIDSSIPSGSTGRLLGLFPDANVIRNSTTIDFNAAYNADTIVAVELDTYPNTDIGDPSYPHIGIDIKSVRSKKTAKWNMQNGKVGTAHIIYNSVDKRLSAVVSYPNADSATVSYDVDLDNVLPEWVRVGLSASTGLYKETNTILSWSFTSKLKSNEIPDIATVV
SMILES,composite z-score [1],z-score [2],composite z-score [3],composite z-score [4],composite z-score [5],composite z-score [6],composite z-score [7],composite z-score [8],composite z-score [9],composite z-score [10],composite z-score (Albumin (Bos taurus)),composite Z-score [11],composite z-score [12],composite z-score [13],composite z-score [14],composite z-score [15],composite z-score [16],composite z-score (Sam68 (KHDRBS1)),composite z-score [17],composite z-score [18]
O=C1[C@]2(CO)C=C(Br)[C@@H](C[C@@H]2c2ccccc2)[C@@]12CO2,-0.728,-3.08,0.218,-0.567,-0.322,-0.0165,-0.221,-0.158,-0.563,-0.0487,-0.102,0.689 (inactive),-0.0763,-0.16,0.129,-0.307,-0.139,-0.566,0.0616,0.195
CC(=O)Nc1cc(Br)ccc1C(=O)O,0.688,-0.0912,-0.229,0.908,0.762,-0.096,0.0556,-0.122,-0.134,0.424,0.782,-0.705 (inactive),-0.0142,-0.0502,0.363,0.385,-0.0197,0.402,-0.421,0.984
C=CC[C@@]1(C(=O)NCC(O)CO)N=C(c2ccc(OCCCO)cc2)O[C@@H]1c1ccccc1N=[N+]=[N-] (stereo not given in full),1.49,-0.747,-0.709,1.61,0.643,-0.0846,0.0062,1.39,2.06,1.12,1.04,0.338 (inactive),0.266,0.0007,0.778,3.7,1.02,0.931,-0.982,0.97
CCOC(=O)C[C@H]1[C@H](OC(=O)c2ccc(-c3ccccc3)cc2)[C@@H](NC(=O)c2ccc(-c3ccccc3)cc2)c2cc(OCCCO)ccc2N1C(=O)Cc1ccc(OC)cc1,0.629,-1.27,-0.186,0.382,-0.971,-0.0765,-0.366,-0.456,0.575,0.0738,0.225,-0.576 (inactive),-0.0146,-0.125,-0.0968,0.589,-0.002,-0.316,-0.15,0.363
COC(=O)[C@@]1(Cc2ccc(OC)cc2)[C@H]2c3cc(C(=O)N(C)C)n(Cc4c(OC)[nH]cc(C)c4=O)c3C[C@H]2CN1C(=O)c1ccccc1,-0.117,-1.1,0.464,0.352,-0.117,-0.16,-0.352,-0.248,0.808,-0.0941,0.589,0.0562 (inactive),1.04,0.107,0.881,1.57,-0.155,-0.0964,-0.218,-0.172
O=C1O[C@@H](c2ccccc2)[C@@H](c2ccccc2)N2[C@@H](c3ccc(O)cc3)[C@]3(C(=O)Nc4ccc(C#CC5(O)CCCCCC5)cc43)[C@@H](C(=O)N3CCCCCCC3)[C@H]12,1.48,-1.29,1.43,2.6,1.61,1.45,2.73,3.67,4.7,3.03,0.748,6.76 (inactive),2.12,1.06,0.742,3.88,0.894,1.33,1.55,1.12
CCCCCN1CC=CC23O[C@@H]4/C=C\CCC(C)OC(=O)C4[C@H]2C(=O)N(CCCCCO)[C@@H]3C1=O (stereo not given in full),-1.38,0.0822,-0.594,-0.476,-0.561,-0.298,-0.147,-0.24,-0.912,-0.937,-0.299,-0.127 (inactive),-0.149,-0.144,0.685,-0.389,-0.29,-1.09,-0.793,-0.541
CCOC(=O)C[C@H]1[C@H](OC(=O)c2ccccc2-c2ccccc2)[C@@H](NC(=O)Cc2ccc(OC)cc2)c2cc(OCCCO)ccc2N1C(=O)c1ccccc1,0.0712,-2.08,-0.3,-0.0521,-0.317,-0.0519,-0.327,-0.443,0.246,-0.0826,0.176,0.0843 (inactive),-0.113,-0.155,-0.0951,0.157,-0.0152,-0.0445,0.0492,-0.393
N#Cc1ccc(NN2C(C(O)c3ccc([N+](=O)[O-])cc3)C=CC3C(=O)N(c4ccccc4)C(=O)C32)cc1 (stereo not given),0.61,0.69,0.0872,0.971,0.235,0.119,0.935,1.18,0.818,0.752,0.552,0.156 (inactive),0.0847,0.181,0.758,2.75,0.833,1.3,0.0881,0.647
[N-]=[N+]=Nc1ccccc1[C@@H]1OC(c2ccc(OCCCO)cc2)=N[C@]1(CCS(=O)(=O)c1ccccc1)C(=O)N1CCOCC1,1.03,2.34,0.647,1.74,0.764,0.16,0.326,0.939,1.42,2.84,0.815,0.167 (inactive),0.287,0.0263,0.618,2.89,0.483,1.29,-0.535,1.1
O=C1O[C@H](c2ccccc2)[C@H](c2ccccc2)N2[C@H]1[C@@H](C(=O)O)[C@]1(C(=O)Nc3ccc(C#CC4=CCCCC4)cc31)[C@H]2c1ccc(OCCO)cc1,1.22,-1.69,0.659,0.447,0.166,0.055,-0.304,1.17,1.09,2.81,0.638,0.0759 (inactive),0.133,-0.0523,0.537,2.01,1.48,1.29,0.494,1.18

# — PubChem BioAssay
